For seven compounds, growth results are on record in PubChem BioAssay (NCI).

Several values for one entry are separate records, joined by “and”; a condition that tells them apart may be missing. Equal values may be shown once. Compounds without any hit were thinned out: in the full panel of roughly 83,000, 20% have a hit.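 Percent growth is the endpoint: 0 to 100 indicates growth inhibition (40 means 60% inhibition), 0 means no net growth, and negative values indicate cell death.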 Activity calls are given as the source filed them. How the source made its calls: active means growth percent below 10; inactive means the rest.

What all share (experiment): NCI-60 one-dose screen, 48 h (100 = growth as untreated, 0 = no growth, -100 = all killed)
Conditions in all cases: 10 µM unless noted

Test [1] concerns NCI-H23 lung.
Test [2] relates to NCI-H226 lung.
For test [3], the system named is NCI-H322M lung.
For test [4], the system named is HOP-62 NSCLC.
Test [5] has as its system NCI-H460 lung.
The test system of test [6] is HOP-92 NSCLC.
Test [7] concerns NCI-H522 lung.
For test [8], the system named is A549/ATCC NSCLC.
Test [9] has as its system 786-0 renal.
Test [10] has as its system COLO 205 colon.
For test [11], the system named is DU-145 prostate.
Test [12] has as its system K-562 leukemia.
Test [13] concerns MALME-3M melanoma.
In test [14] the test system is MDA-MB-231 breast.
In test [15] the test system is RXF 393 renal.
Test [16] has as its system SF-268 CNS.
For test [17], the system named is SF-295 CNS.
Test [18] deals with SF-539 CNS.
Test [19] relates to UACC-257 melanoma.
The subject of test [20] is M14 melanoma.

For the compound `O=C1C(c2c[nH]c3ccccc23)=C(c2coc3cc(Br)ccc23)C(=O)N1O`, the growth is 93.1% (inactive) in test [1]; 87.1% (inactive) in test [2]; 97.1% (inactive) in test [3]; 104% (inactive) in test [4]; 97.2% (inactive) in test [5]; 92.1% (inactive) in [6]. Also, the growth is 89.4% (inactive) in [7]; 98.4% (inactive) in test [8]; 94.6% (inactive) in test [9]; 117% (inactive) in test [10]; 107% (inactive) in test [11]; 93.8% (inactive) in test [12]. For the same compound, the growth was 107% (inactive) in test [13]; 85.9% (inactive) in test [14]; 105% (inactive) in test [15]; 98.6% (inactive) in [16]; 95.3% (inactive) in test [17]; 106% (inactive) in [18]. Further, the growth in test [19] is 100% (inactive); in [20], 101% (inactive).
Turning to `COCCn1cc(-c2nc(-c3cn(CCOC)c4ncccc34)cs2)c2ccccc21`, the growth in test [1] was 56.2% (inactive); in test [2], 87.3% (inactive); in [3], 59.2% (inactive); in test [4] it was 67.8% (inactive); in test [5] it was 56.6% (inactive); in test [6], 66.4% (inactive). Besides, the growth in test [7] is 53.4% (inactive); in test [8], 70.8% (inactive); in test [9] it was 82.9% (inactive); in test [10] it was 18.8% (inactive); in [11], 97.1% (inactive); in [12], 119% (inactive). In addition, the growth in test [13] is 88.6% (inactive); in [14] it was 49% (inactive); in [15] it was 76.1% (inactive); in [16] it was 83.3% (inactive); in [17], 91.4% (inactive); in test [18] it was 79.4% (inactive). Also, the growth in [19] is 88% (inactive); in [20] it was 99.9% (inactive).
In the case of `Cc1nc2cccc(NCCCCC(=O)NO)c2c(=O)n1-c1ccccc1`, the growth in test [1] was 69.3% (inactive); in [2], 83.9% (inactive); in test [3] it was 66.1% (inactive); in test [4], 50.3% (inactive); in test [5], 76.5% (inactive); in [6], 43.3% (inactive). Further, the growth is 43.5% (inactive) in [7]; 78.8% (inactive) in [8]; 69.7% (inactive) in [9]; 62.4% (inactive) in [10]; 58.1% (inactive) in [11]; 40.9% (inactive) in test [12]. For the same compound, the growth is 23.4% (inactive) in test [13]; 77.1% (inactive) in [14]; 49.2% (inactive) in test [15]; 74.6% (inactive) in [16]; 82.9% (inactive) in test [17]; 49.9% (inactive) in test [18]. The growth in test [19] was 42.7% (inactive); in test [20] it was 50.4% (inactive).
As for `N=C(N)SCc1c2ccccc2c(CSC(=N)N)c2ccccc12`, the growth is 54.4% (inactive) in test [1]; 71.2% (inactive) in test [2]; 103% (inactive) in test [3]; 55.5% (inactive) in test [4]; 34.4% (inactive) in test [5]; 32.2% (inactive) in [6]. In addition, the growth in test [7] is 31.2% (inactive); in test [8], 65.9% (inactive); in test [9] it was 47.7% (inactive); in [10], 66.1% (inactive); in test [11], 63.9% (inactive); in [12], 35.3% (inactive). The growth is 71.3% (inactive) in test [13]; 103% (inactive) in test [14]; 99.7% (inactive) in [15]; 55.5% (inactive) in test [16]; 66.7% (inactive) in [17]; 84% (inactive) in test [18]. Moreover, the values for the growth in [19] and in test [20] were 119% (inactive) and 68.4% (inactive), respectively.
For `COc1ccccc1/C=C/C(=O)/C=C/c1ccccc1OC`, the growth was -26% (active) and 24.7% (inactive) in test [1]; -30.6% (active) in [2]; 30.6% (inactive) and 38.9% (inactive) in test [3]; -22.7% (active) and -19.7% (active) in test [4]; 2.27% (active) and -3.65% (active) in [5]; -10.9% (active) and 33.9% (inactive) in test [6]. Besides, the growth is -84.5% (active) and -58.5% (active) in test [7]; -13.8% (active) and -7.39% (active) in [8]; -56.9% (active) and -47.8% (active) in test [9]; -73.7% (active) and -57.9% (active) in test [10]; -11.9% (active) and -11.3% (active) in test [11]; 10.9% (inactive) in test [12]. Further, the growth is -33.8% (active) and 2.49% (active) in test [13]; 17.5% (inactive) and 8.92% (active) in [14]; -87.5% (active) and -89.7% (active) in test [15]; 8.73% (active) and 21.3% (inactive) in [16]; 10.4% (inactive) and -31% (active) in test [17]; 3.38% (active) and -29.1% (active) in [18]. Further, the growth in test [19] is -29.2% (active) and 6.89% (active); in test [20], 8.11% (active) and -49.7% (active).
Regarding `N=C(N)c1ccc(-c2ccc(-c3ccc(Cl)c(Cl)c3)s2)cc1`, the growth in [1] was 63.1% (inactive); in [2] it was 98.9% (inactive); in test [3], -3.21% (active); in [4], 40.8% (inactive); in [5] it was -58.7% (active); in test [6], 74.4% (inactive). Moreover, the growth in test [7] is -38.4% (active); in test [8], -51.9% (active); in test [9], -3.47% (active); in test [10], -17.9% (active); in [11] it was -88.9% (active); in test [12], -11.6% (active). Also, the growth in [13] was 78.7% (inactive); in [14] it was -20.2% (active); in [15] it was 77.9% (inactive); in test [16], 56.2% (inactive); in [17] it was 35.5% (inactive); in test [18] it was 52.7% (inactive). The growth in test [19] was 96.6% (inactive); in test [20], 38.1% (inactive).
With `COc1ccc(-c2ccc(-c3ccc(C(=N)N)cn3)o2)cc1Cl`, the growth is 69.3% (inactive) in [1]; 81.4% (inactive) in test [2]; 77.2% (inactive) in [3]; 67.5% (inactive) in test [4]; 0.593% (active) in test [5]; 36.4% (inactive) in test [6]. Besides, the growth is 59.5% (inactive) in test [7]; 21.2% (inactive) in [8]; -6.3% (active) in test [9]; -72.6% (active) in test [10]; 46.5% (inactive) in test [11]; -40.3% (active) in [12]. Also, the growth in test [13] was 5.7% (active); in [14], 4.25% (active); in test [15], 56.6% (inactive); in test [16], 46.5% (inactive); in test [17], 73.6% (inactive); in test [18] it was 33% (inactive). Besides, the values for the growth in [19] and in test [20] were 77.1% (inactive) and 31.8% (inactive), respectively.
